# Laboratory results from ChEMBL document CHEMBL4513216, “Probing the Open Global Health Chemical Diversity Library for Multistage-Active Starting Points for Next-Generation Antimalarials” (ACS Infect Dis, 2020).
# Among all 69,000 compounds or so, about 8,600 (12%) showed an effect of 50% or more. The sample holds strong results, similar compounds and a random draw of the others, so the mix is not that of the screen.
# Tested on: Plasmodium berghei
# Assay: Screen against P. berghei liver stage (PbLuc), transformed with Luciferase, at 10uM
# Type: functional, HepG2
# Details: tested at 10 uM
row,SMILES,INHIBITION [%]
1,Cc1n[nH]c(CN2CCN(C(=O)C3CCC3)[C@@H]3CS(=O)(=O)C[C@@H]32)n1,-2.79
2,CCN(Cc1ccccc1)C(=O)c1cc(C2CCCN2C)ccn1 (stereo not drawn),-31
3,Cn1cc(N2CC3(CCN(Cc4ccccc4)CC3)OCC2=O)cn1,14.1
4,O=C1N(CC2CCCCC2)CCCC1(O)CN1CCc2[nH]ncc2C1 (stereo not drawn),68.8
5,COCCOCC(=O)Nc1cc(C)ccc1F,-18.9
6,CS(=O)(=O)c1cccc(C(N)c2ccccc2)c1 (stereo not drawn),-19.4
7,COC(=O)CN1CCSC(c2ccccc2)C1 (stereo not drawn),48.2
8,Cc1n[nH]c(C)c1CCC(=O)NCC1(O)CCN(c2ccccn2)C1 (stereo not drawn),3.48
9,COCC1CN(Cc2ccncc2)Cc2nnn(CC3CC3)c21 (stereo not drawn),45.1
10,Cc1cc(CNC(=O)N2CCN(c3nc(C)c(C)s3)CC2)no1,42.6
11,Cc1nnc(C2CCN(C(=O)c3cnc4ccccc4n3)CC2)s1,31.2
12,Cc1ncsc1CN1CCn2c(COc3cccnc3)cnc2C1C (stereo not drawn),58.7
13,Cn1nc(-c2cccc(Cl)c2)c(Br)c1C(=O)O,46.1
14,Cn1cccc1C(=O)N1CCCC2(CCN(CCN3CCCC3)C2=O)C1 (stereo not drawn),-14.9
15,CCc1nc(CN(C)C2CCN(Cc3nnc(C4CCC4)o3)C2)no1 (stereo not drawn),21.5
16,Cc1ccc(CNC(=O)c2cc(C)n(C)n2)o1,35.75
17,CC(C)(C)CC(=O)NCC(=O)Nc1ccn(Cc2ccncc2)n1,-12.4
18,Cc1c(Cn2c(=O)cnc3ccccc32)cnn1C,34
19,Cn1cc(N2C(=O)C[C@@H]3[C@@H]2CCN3C(=O)c2ccco2)cn1,12.2
20,O=C(NCCCNC(=O)c1ccc(F)cc1F)c1cccc(O)c1,-2.61
21,Cc1ccc(F)c(S(=O)(=O)Nc2cn(C)cc(Br)c2=O)c1,8.53
22,CNC(=O)CN1CCC2(CC1)C[C@@H](O)[C@H](c1ccccc1)NC2=O,44.8
23,CCCSCC(=O)NCc1cccc(CN(C)CC)c1,39.8
24,NC(=O)C(NC(=O)c1cc(Cl)c[nH]1)c1ccccc1 (stereo not drawn),52.8
25,CC(C(N)=O)N1CCc2onc(-c3cccc(F)c3)c2C1 (stereo not drawn),18.2

row,SMILES,INHIBITION [%]
1,COc1ccc(S(=O)(=O)N2CCOC(C)(C(N)=O)C2)cc1 (stereo not drawn),-2.605
2,Cc1[nH]ccc1C(=O)N1CCOCC12CCCC2,19.3
3,Cc1cn[nH]c1C1CCCN1Cc1ccc(F)c(F)c1 (stereo not drawn),15.5
4,Cc1nc2c(c(NCc3nc4ccccc4s3)n1)CCNCC2,75.8
5,O=C1[C@H]2CN(C(=O)[C@H]3CCCO3)C[C@H]2CN1CCN1CCCC1,1.34
6,Cc1noc(C)c1CN1C[C@@H]2C[C@@H](C)O[C@@H]2C1,-10.2
7,CC(c1ccon1)N(C)S(=O)(=O)NCc1ccccc1 (stereo not drawn),50.9
8,C1CCC(CNC2CCCN(Cc3noc(C4CC4)n3)C2)C1 (stereo not drawn),7.43
9,Cc1cnccc1CN(C)C(=O)c1cccc(CCC(C)(C)O)c1,-2.39
10,CCO[C@@H]1CO[C@@]2(CCCN(S(=O)(=O)c3ccccc3)C2)C1,64.9
11,Cc1nc(COCC2CN(C(=O)N(C)C)Cc3nccn3C2)cs1 (stereo not drawn),45.4
12,CC(C)OCCCN(Cc1ccncc1)Cc1cccc(F)c1,43.6
13,COCCN1CCN(CCS(=O)(=O)c2cccc(OC)c2)CC1,92.8
14,NC(=O)Cn1ccnc1C1CCCN(Cc2ccccc2OC(F)F)C1 (stereo not drawn),46.4
15,CCN1CCCC(C)(C(=O)NCc2nncn2CCc2ccccc2)C1 (stereo not drawn),57
16,CN1CCCn2c(nc(CNC(=O)c3nccn3C)cc2=O)C1,13.7
17,CC(C)NC(=O)Nc1ccc(CNCc2cccc(OC(F)F)c2)cc1,38.6
18,CN(CCN1CCOC1=O)CC(=O)Nc1ccc(Cl)c(Cl)c1,37.8
19,Cc1ccc(CNc2nc(O)cc(C3CC(=O)N(C)C3)n2)cc1 (stereo not drawn),-16.5
20,Cc1nn(CCO)cc1CN1CCCN(C2CCCC2)CC1,12.8
21,CN(Cc1ccc(F)cc1)CC1(O)CCCN(CC(C)(C)C)C1=O (stereo not drawn),28.5
22,CCOc1c(Cl)cccc1NCc1cc(C)on1,-10.2
23,COc1ccc(C(=O)N2CC[C@@]3(O)CCCC[C@H]3C2)cc1OC,44.3
24,O=C(c1cccnc1)N1CCSCC1,35.7
25,Cc1nc(N2CCC3(CCCN(C(C)C)C3=O)C2)c2sccc2n1 (stereo not drawn),81.6

row,SMILES,INHIBITION [%]
1,CCc1ccc(C(=O)N2CCC3(CCC(=O)N(CCN(C)C)C3)CC2)[nH]1,70.4
2,CC(=O)N1CCCC(C(=O)c2cnn(-c3ccc(F)cc3)c2N)C1 (stereo not drawn),24.425
3,CN(C)c1cccc(C(=O)N2CCn3c(nnc3C3CC3)C2)c1,25.4
4,O=C(c1ccncc1)N1CCCC(c2cc(C(F)F)n3ncnc3n2)C1 (stereo not drawn),35.2
5,CC(C)CCN1CCc2c(C(=O)N(C)Cc3ccccn3)nn(C)c2C1,48.2
6,CC(C)N1CCOC(CC(=O)N2CC(c3ccncc3)C2)C1 (stereo not drawn),31.2
7,CC(=O)NCC1CCN(c2cc(C(C)C)nc3ccnn23)CC1,59.4
8,CCc1nnc2n1CCN(C(=O)c1ccc3c(c1)[nH]c(=O)n3C)C2,8.38
9,CC(C)(C)n1ncc2c(=O)n(CC(=O)NCc3ccco3)cnc21,-28.5
10,Cc1csc(CNC(=O)N2CCCC(c3nncn3C)C2)n1 (stereo not drawn),-23.9
11,c1sc(C2CCCCC2)nc1CN1CCn2c(nnc2C2CC2)C1,38.8
12,CSc1ccc(-n2nnc(C(=O)O)c2-c2ccccn2)cc1,36.2
13,COc1ncccc1-c1cc(C(N)=O)ccn1,52.2
14,CCSCc1csc(-c2ccc(S(C)(=O)=O)cc2)n1,-35.8
15,CCS(=O)(=O)CC(=O)NC(C)c1ccccc1Oc1ccccc1 (stereo not drawn),-3.94
16,Cc1ccc(CN[C@@H]2COC[C@H]2Cc2cc(C)no2)cc1,-22.6
17,O=C(Cc1ccc2c(c1)CCC2)N1CCCC1Cn1cccn1 (stereo not drawn),2.79
18,O=C(c1ccc(Oc2cccnc2)cc1)N1CCN(CCO)CC1,40.6
19,COC1COC2(CCN(Cc3ccccc3F)CC2)C1 (stereo not drawn),3.25
20,NC(=O)CN1CCCC1c1csc(Nc2cnccn2)n1 (stereo not drawn),51.5
21,O=C(CCN1CCCC1)N1CC[C@@H](c2ccc3ccccc3c2)[C@H](O)C1,52.2
22,CCN(CC)C(=O)[C@@H]1C[C@H](n2cc(-c3cccc(OC)c3)nn2)CN1,16.9
23,Cc1ccc(C(C(=O)NCc2n[nH]c(N)n2)N(C)C)cc1 (stereo not drawn),19.5
